Among the data in PubChem BioAssay are z-score values, retold here.

The assay can be described thus: HepG2 cell viability effects, profiling panel, calcein-AM fluorescence, 48 h, basal (AID 1164). Further: test concentration not given here. The following applies: higher = more signal.
`COc1ccc(C#Cc2ccc3c(c2)[C@]2(C(=O)N3)[C@H](c3ccc(O)cc3)N3[C@H](c4ccccc4)[C@H](c4ccccc4)OC(=O)[C@H]3[C@@H]2C(=O)O)cc1`: the z-score is 0.127.
To `COC(=O)[C@@]1(Cc2ccccc2)[C@H]2c3cc(C(=O)N(C)C)n(CCN4CNCC4=O)c3C[C@H]2CN1C(=O)c1ccccc1` belongs 0.0701; to `O=C1OCC=C[C@H]2OC34C=CCN(Cc5ccccc5)C(=O)[C@H]3N(CCCCCCO)C(=O)[C@@H]4[C@@H]12` (stereo not given in full), -0.246; to `COc1cc2c(cc1OC)CN(C(=O)[C@@H]1[C@H]3C(=O)O[C@H](c4ccccc4)[C@H](c4ccccc4)N3[C@H](c3ccc(OCCO)cc3)[C@@]13C(=O)Nc1ccccc13)CC2`, 1.35.
In the case of `COCCOC(=O)N1C(=O)[C@@]2(c3cc(C#CC4=CCCCC4)ccc31)[C@H](C(=O)N1CCCCCCC1)[C@H]1C(=O)O[C@H](c3ccccc3)[C@H](c3ccccc3)N1[C@@H]2c1ccc(O)cc1`, the z-score was 0.474.
To `C=CCC(OC(C)=O)[C@@H]1[C@@H](N(Cc2cc3ccccc3o2)C(=O)Cc2ccc(F)cc2)c2cc(OCCCO)ccc2N1C(=O)c1ccc2ccccc2c1` (stereo not given in full) belongs 1.93; to `CCOC(=O)C[C@H]1[C@H](OC(=O)Cc2ccc3c(c2)OCO3)[C@@H](NC(=O)Cc2ccc(OC)cc2)c2cc(OCCCO)ccc2N1C(=O)c1ccc2ccccc2n1`, 1.37.
To `COCCOC(=O)N1C(=O)[C@@]2(c3cc(C#Cc4ccc(OC)cc4)ccc31)[C@H](c1ccc(O)cc1)N1[C@H](c3ccccc3)[C@H](c3ccccc3)OC(=O)[C@H]1[C@@H]2C(=O)N1CCCCCCC1` belongs -0.261; to `COC(=O)[C@@]1(Cc2ccccc2)[C@H]2c3cc(C(=O)N(C)C)n(Cc4c(CO)[nH]cc(C)c4=O)c3C[C@H]2CN1C(=O)c1ccccc1`, 1.2; to `CN(C)C(=O)[C@]1(CCS(=O)(=O)c2ccccc2)N=C(c2ccc(OCCCO)cc2)O[C@@H]1c1ccccc1N=[N+]=[N-]`, 0.591.
To `CCCCCCc1nc(-c2cc(C)c(OC)c(C)c2)c(C)c2c1[Si](C(C)C)(C(C)C)OC2` belongs -0.289; to `CC(C)C[C@@H]1NC(=O)[C@@H]2C[C@H](C(=O)NCCCCCN)[C@H](c3ccc(O)cc3)N2C1=O`, -0.354; to `C[C@H]1NC(=O)[C@@]23C(=O)N[C@@H](Cc4ccccc4)C2[C@H](C)[C@@]2(C)O[C@H]2C3/C=C/C/C=C\CNC(=O)[C@H](Cc2ccccc2)NC1=O` (stereo not given in full), -0.607.
`C=CC[C@]1(C(=O)NCCN2CCOCC2)N=C(c2ccc(OCCCO)cc2)O[C@H]1c1ccccc1CN=[N+]=[N-]`: the z-score was 0.187.
For the molecule `O=C1O[C@H](c2ccccc2)[C@H](c2ccccc2)N2[C@H]1[C@@H](C(=O)Nc1nc3ccccc3s1)[C@]1(C(=O)Nc3ccccc31)[C@H]2c1ccc(OCCO)cc1`, the z-score is 0.349.
Regarding `CN1C(=O)C2C=CC(C(O)c3cccc(O)c3)N(Nc3ccccc3)C2C1=O` (stereo not given), the z-score was -0.333.
As for `C=C(COC)/C(=C/C[C@H](OC(=O)c1ccncc1)c1ccccc1OCCO)c1cnc2ccccc2c1`, the figure is -0.693.
Turning to `[N-]=[N+]=Nc1ccccc1[C@@H]1OC(c2ccc(OCCCO)cc2)=N[C@]1(Cc1ccccc1)C(=O)NCC(O)CO` (stereo not given in full), the z-score is -0.306.
As for `CCOc1cc(C(O)C2C=CC3C(=O)N(C)C(=O)C3N2Nc2ccccc2)ccc1O` (stereo not given), the figure is -0.243; as for `CCOC(=O)C1=C[C@@H](c2ccccc2)N(S(=O)(=O)c2ccc(C)cc2)[C@H]1c1ccccc1Cl`, 0.0009.
As for `COC(=O)c1c2oc(c1C(=O)OC)C(=O)N(Cc1ccccc1)Cc1cn(nn1)C[C@H](Cc1ccccc1)NC(=O)N[C@H](CO)CC2`, the figure is 0.377.
To `O=C(CS)NCCCCCNC(=O)[C@@H]1C[C@@H]2C(=O)N3CCC[C@H]3C(=O)N2[C@@H]1c1cccc(OCCO)c1` belongs 0.451; to `C=C[C@@H](COC(C)=O)N(C(=O)OC(C)(C)C)S(=O)(=O)c1ccc(Br)cc1`, 0.469; to `COc1cccc(/C=C/C=O)c1`, 0.844.
On to `COc1ccc(CN(C2=CC[C@@]3(C(N)=O)C(=O)C(Cl)=C(Cl)C(=O)[C@@]3(C#N)C2)S(=O)(=O)c2ccc(Br)cc2)cc1`, for which the z-score is 0.0144.
As to `O=C1O[C@@H](c2ccccc2)[C@@H](c2ccccc2)N2[C@@H](c3ccc(O)cc3)[C@]3(C(=O)Nc4ccc(C#CC5=CCCCC5)cc43)[C@@H](C(=O)NC[C@H](O)c3ccccc3)[C@H]12`, the z-score is -1.86.
As for `Cc1ccccc1C(O)C1C=CC2C(=O)N(C)C(=O)C2N1N(c1ccccc1)c1ccccc1` (stereo not given), the figure is 0.655; as for `CCOC(=O)[C@H]1[C@@H]2C(=O)N3CCC[C@H]3[C@H](O[Si](C(C)C)(C(C)C)C(C)C)[C@H]2C=C2CCN(S(=O)(=O)c3ccc(C)cc3)C[C@H]21`, -1.18; as for `CC(CO)N1C(=O)[C@@H]2[C@H]3C(=O)OCC=C[C@H]3OC23C=CCN(C(C)(C)C)C(=O)[C@@H]13` (stereo not given in full), -0.711.
Turning to `O=C1C2C=CC(C(O)c3ccccc3)N(Nc3ccccc3F)C2C(=O)N1c1ccccc1` (stereo not given), the z-score is 0.925.
As for `COCCOC(=O)N1C(=O)[C@@]2(c3cc(C#CC4=CCCCC4)ccc31)[C@H](c1ccc(O)cc1)N1[C@H](c3ccccc3)[C@H](c3ccccc3)OC(=O)[C@H]1[C@@H]2C(=O)N1CCN(c2ncccn2)CC1`, the figure is 0.19.
For the molecule `CC(C)C(=C=CC[C@H](O)c1cccc(OCCO)c1)C[C@H](O)c1cc(Cl)cc(Cl)c1O`, the z-score was 0.142.
As for `O=C(NCc1ccccc1)[C@@H]1c2ccccc2C(=O)N(Cc2ccccc2C(F)(F)F)[C@H]1c1ccc(CO)cc1`, the figure is 1.53; as for `CC(C)Cc1ccc(CN2CC[C@@H](NC(=O)Nc3ccccc3)C2)cc1`, -4.91.
As for `CCC(CC)C(O)C1C=CC2C(=O)N(c3ccccc3)C(=O)C2N1Nc1ccc(C(C)C)cc1` (stereo not given), the figure is 0.0413.
